{"source": "PubChem BioAssay (EPA / NIEHS)", "note": "Values joined by “and” are separate entries in the source; they are usually repeats but may differ in a detail not shown here. Equal values may be shown once. The source holds several records for some structures; these can differ, active in one and inactive in another. Active and inactive are the calls of the source. How the source made its calls: active means hit-call score of the fitted dose curve at least 0.9, where 1 is the maximum; inactive means score below 0.9."}
{"assay": "BSK_IMphg_SRB.Mphg: Macrophage Viability Assessment in the BioMAP Diversity Plus: IMphg Assay (AID 2284295)", "conditions": "primary human endothelial cells with macrophages", "experimental": "BSK_IMphg is a cell-based, multiplexed-readout assay that uses venular endothelial cells and macrophages, a human vascular primary cell, with measurements taken at 24 hours after chemical dosing in a microplate: 96-well plate.BSK_IMphg_SRB.Mphg is an assay component measured in the BSK_IMphg assay. It measures […] related to cell death using Sulforhodamine staining technology.Data from the assay component BSK_IMphg_SRB.Mphg was analyzed at the endpoint, BSK_IMphg_SRB.Mphg, in the positive analysis fitting direction relative to DMSO as the negative control and baseline of activity. Using a type of viability reporter, gain or loss-of-signal activity can be used to understand protein changes. To generalize the intended target to other relatable targets, this assay endpoint is annotated to the 'cell morphology' intended target family, where the subfamily is 'cell conformation'.\nThe levels of cell surface (or secreted, indicated by the prefix \"s\") biomarker endpoints were measured by ELISA. Overt cytotoxicity to cells in confluent adherent cultures (all systems other than the BT system) was assessed by measuring total protein levels using sulforhodamine B (SRB) staining in parallel cultures at the time of biomarker measurements, indicated as SRB endpoints. For proliferation assays for adherent cell types, individual cell types are cultured at sub-confluence and relative cell numbers quantified by SRB staining at time points optimized for each system (48 h: 3C and CASM3C systems; 72 h: BT and HDF3CGF systems; 96 h: SAg system). SRB was performed by staining cells with 0.1% SRB after fixation with 10% TCA and reading wells at 560 nm.Viability and proliferation of PBMC (T cells) was quantified by Alamar Blue reduction for the SAg and BT systems. For PBMC viability (referred to as PBMC Cytotoxicity within the assay endpoint names), cells were plated (75,000/well in a 96-well plate) and then chemical samples added for 1 h before addition of activators, SEB and TSST-1 (20 ng/mL final concentration each). Cells were incubated for 90 h. Then, Alamar Blue (20 uL/well) (Invitrogen, Cat DAL1100) was added for 6 h, and the plates were read with a fluorescence microplate reader at 546/580 nm (excitation/emission). For PBMC proliferation, cells were plated and activated as above but incubated for only 16 h prior to addition of Alamar Blue. Plates were read after 6 h."}
{"smiles": "O=S(=O)(O)C(F)(F)C(F)(F)C(F)(F)C(F)(F)C(F)(F)C(F)(F)C(F)(F)C(F)(F)C(F)(F)C(F)(F)F", "outcome": "inactive", "AC50": "668 nM (active)"}
{"smiles": "O=C(O)CCC(F)(F)C(F)(F)C(F)(F)C(F)(F)C(F)(F)C(F)(F)F", "outcome": "inactive"}
{"smiles": "CN(Cc1cnc2nc(N)nc(N)c2n1)c1ccc(C(=O)N[C@@H](CCC(=O)O)C(=O)O)cc1", "AC50": "3260 nM (active)", "outcome": "inactive"}
{"smiles": "O=P(O)(O)CCC(F)(F)C(F)(F)C(F)(F)C(F)(F)C(F)(F)C(F)(F)C(F)(F)C(F)(F)F", "outcome": "inactive"}
{"smiles": "O=P(O)(O)CCC(F)(F)C(F)(F)C(F)(F)C(F)(F)C(F)(F)C(F)(F)F", "outcome": "inactive"}
{"smiles": "O=C(O)CCC(F)(F)C(F)(F)C(F)(F)C(F)(F)C(F)(F)F", "outcome": "inactive"}
{"smiles": "O=C(O)C(F)(F)OC(F)(F)C(F)(F)OC(F)(F)C(F)(F)OC(F)(F)C(F)(F)C(F)(F)C(F)(F)F", "AC50": "42.9 µM (active) and 45.1 µM (active)"}
{"smiles": "O=C(CC(=O)C(F)(F)C(F)(F)C(F)(F)F)c1cccs1", "AC50": "43.1 µM (active) and 42.7 µM (active)"}
{"smiles": "OCC(F)(F)C(F)(F)C(F)(F)C(F)(F)C(F)(F)C(F)(F)C(F)(F)C(F)(F)C(F)(F)C(F)(F)C(F)(F)F", "AC50": "550 nM (active) and 521 nM (active)"}
{"smiles": "C=CC(=O)OCCC(F)(F)C(F)(F)C(F)(F)C(F)(F)C(F)(F)C(F)(F)C(F)(F)C(F)(F)F", "outcome": "inactive"}
{"smiles": "CN(CCO)S(=O)(=O)C(F)(F)C(F)(F)C(F)(F)C(F)(F)C(F)(F)C(F)(F)C(F)(F)C(F)(F)F", "outcome": "inactive"}
